Compound activity as filed in PubChem.
CF NFkB block = blocks PAF-induced NF-kB reporter in cystic fibrosis cells | KKLEB NF-kB-GFP reporter, GFP fluorescence overnight | inhibition, % at 5 µM | 360,000 tested, 0.86% active;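 active = at least 50% inhibition at 5 µM, scaled per plate between neutral and stimulator controls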;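 also: PAF is a Pseudomonas aeruginosa culture filtrate used as stimulus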
TRPM1 prom inh = inhibitors of MITF-driven TRPM1 promoter in melanoma cells; SK-MEL-5 TRPM1 promoter luciferase, 24 h; inhibition, % at 12.5 µM; 330,000 tested, 0.83% active;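 active = mean inhibition across replicates of 60% or more, whatever share of single replicates reaches that level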
HIF-2a inh = HIF-2a inhibition; 786-0 RCC cells HIF-2a reporter, luciferase luminescence, overnight; inhibition, % at 18.8 µM; 360,000 tested, 0.72% active; AID 624352;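 active = inhibition of the luminescence signal of 40% or more relative to plate controls, in a single-dose primary screen at 18.75 µM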
KKLEB cytotox = CF airway cell cytotoxicity counter-screen | KKLEB CF airway cells viability, ATPlite luminescence, overnight; active compounds read low; cells stimulated with P. aeruginosa culture filtrate | activity change (cytotoxicity), % at 5 µM | 360,000 tested, 0.36% active;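 active = corrected activity change at or below -50% at 5 µM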
Beta2AR agonist = activates human beta-2 adrenergic receptor causing internalization; P07550; AID 504454; Am2.2-beta2AR cells, FAP receptor internalization, flow cytometry; 340,000 tested, 0.43% active; response, % (test concentration not listed);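 active = response above a set limit, near 3 SD of response in nonfluorescent compounds, cut at about 42% in these data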
Target sequence (P07550 whole entry, looked up): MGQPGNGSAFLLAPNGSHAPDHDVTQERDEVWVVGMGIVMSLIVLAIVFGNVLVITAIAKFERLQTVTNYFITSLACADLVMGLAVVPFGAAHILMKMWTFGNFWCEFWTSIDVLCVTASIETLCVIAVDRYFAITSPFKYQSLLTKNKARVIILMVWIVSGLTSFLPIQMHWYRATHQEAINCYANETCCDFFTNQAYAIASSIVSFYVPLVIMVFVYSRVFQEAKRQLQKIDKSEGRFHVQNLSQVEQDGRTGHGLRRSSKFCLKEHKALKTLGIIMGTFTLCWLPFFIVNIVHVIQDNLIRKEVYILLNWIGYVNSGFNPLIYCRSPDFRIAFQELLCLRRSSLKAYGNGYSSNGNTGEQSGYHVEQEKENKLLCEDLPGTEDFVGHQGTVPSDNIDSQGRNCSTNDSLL
Peg3 promoter = Peg3 promoter activity inhibition. HeLa PEG-Prom luciferase reporter, luminescence, overnight. inhibition, % at 20 µM. 360,000 tested, 1.7% active;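 active = inhibition of at least 50% at 20 µM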
Hits are given with their value; . = inactive; / = not tested or not shown. Rows were chosen to be rich in hits. Some 2.8% of all compounds tested hit in one or more screens of this group.

SMILES	CF NFkB block	TRPM1 prom inh	HIF-2a inh	KKLEB cytotox	Beta2AR agonist	Peg3 promoter
CCN(CC)CCn1nc2c3c(cccc3c1=O)-c1ccccc1-2	.	70.4	.	.	.	106.3
O=C(CN1C(=O)NC2(CCCCC2)C1=O)Nc1cccc(Cl)c1Cl	.	.	.	.	.	.
O=C(Nc1cccc(S(=O)(=O)N2CCOCC2)c1)c1cc(S(=O)(=O)N2CCOCC2)c(Cl)cc1Cl	.	.	.	.	.	.
Cc1ccc(NC2=CC(=O)C(=O)c3ccccc32)cc1	59	95	.	.	.	.
O=C1NC[C@H](c2ccccc2)OC(=O)[C@H](Cc2ccc(F)cc2)C/C=C\C[C@H]1CC(=O)N(CCO)Cc1ccccc1	102	.	.	-86	.	54
CC1(C)CC(=O)C(C=Nc2ccc(C(=O)c3ccccc3)cc2N=CC2=C(O)CC(C)(C)CC2=O)=C(O)C1	52	.	.	-59	.	.
CCC1CSC(Nc2ccc(C(=O)/C=C/c3ccc(OC)c(OC)c3)cc2)=N1 (stereo unspecified)	.	.	.	.	.	91
Cc1nc(NCCc2ccc(F)cc2)c(C#N)c(C)c1[N+](=O)[O-]	.	.	.	.	.	51
CCN(CC)CCNC(=O)c1ccc(NC(=O)Cc2ccc(OC)c(S(=O)(=O)N3CCOCC3)c2)cc1	.	.	.	.	.	.
CSc1ccc(CNC(=O)C2(C)CCCN(C(C)=O)C2)cc1 (stereo unspecified)	.	/	.	.	/	.
COc1ccc2[nH]c3c(c(=O)c2c1)CCCC3	.	/	.	.	/	.
CCOc1ccc(S(=O)(=O)NC(C)(C)C)cc1-c1nc2c(C(C)(C)C)nn(C)c2c(=O)[nH]1	.	.	.	.	.	53
CC1CCN(S(=O)(=O)c2ccc3c(c2)oc(=O)n3CC(=O)NCc2ccc3c(c2)OCO3)CC1	.	.	.	.	.	.
CCCN1C(=O)c2ccccc2NC1c1cc(OC)c(OC)c(OC)c1 (stereo unspecified)	.	.	.	.	.	.
COc1ccc(CNC(=O)CN2C(=O)C3C4C=CC(C4)C3C2=O)cc1 (stereo unspecified)	.	93	.	.	.	.
Cc1c(NC(=O)Nc2ccc(Cl)cc2)c(=O)n(-c2ccccc2)n1C	.	.	.	.	.	.
Cc1cc(C)cc(NC(=O)c2ccc([N+](=O)[O-])o2)c1	85	65	.	-68	.	75
O=C(O)CCC(=O)Nc1ccc(C(=O)OC2CCCCC2)cc1	.	.	52	.	.	.
COc1cc(NC(=O)C2=C(N3CCOCC3)/C(=C\c3ccc(Cl)cc3Cl)CC2)cc(OC)c1OC	.	.	.	-64.9	.	.
O=C(Nc1cnccn1)c1cccc(C(F)(F)F)c1	.	.	.	.	.	.
CCCCN(CC)S(=O)(=O)c1ccc(C(=O)N(CCCN(C)C)c2nc3cc(C)cc(C)c3s2)cc1	.	79	.	.	.	103
Cc1ccc(F)c(S(=O)(=O)NC(=O)C2(C)CCN2C(=O)Cc2ccccc2Cl)c1 (stereo unspecified)	.	/	.	.	/	.
Cc1cc(C)c(S(=O)(=O)/N=C2/C=C(SCC(=O)O)C(=O)c3ccccc32)cc1C	55.8	.	.	.	.	.
COc1cccc(-c2cnc(C(O)c3cc(Cl)cc(Cl)c3)[nH]2)c1 (stereo unspecified)	.	/	.	.	/	.
COC(=O)c1c(C)[nH]c(C(=O)OC(C)C(=O)NC2CCCCC2C)c1C (stereo unspecified)	.	/	.	.	/	.
CCOc1ccc(NC(=S)N2CCC(C(=O)c3ccc(OC)cc3)CC2)cc1	.	/	.	.	/	.
O=C1C=C(NCCc2cc(Br)c(O)c(Br)c2)C(=O)c2ncccc21	76	109	.	.	.	93
COC1=C(Nc2ccc(O)cc2)C(=O)c2ccccc2C1=O	.	80	.	.	.	.
CCc1nnc(N/N=C/c2cc(Br)c(O)cc2O)n1N	.	.	.	.	.	.
C#CCNC(=O)c1cc2c(Br)ccc(Br)c2nc1N	/	/	.	/	/	/
